# Out of some 48,000 compounds screened, about 13,000 (27%) showed an effect of 50% or more. The list shows a part of the results.
# Tested on: Wolbachia pipientis
# Assay: Anti-Wolbachia Cell-Based Screen
# Type: functional
# Design: scale not given: in the data most compounds retested in dose-response had high values
# Conditions: 5 µM
row,Structure (SMILES),Percent Effect
1,O=C(CC1CCCO1)Nc1ccn(Cc2cccc3cccnc23)n1 (stereo unspecified),-4.253%
2,Cc1nn(C)c(N2CCOCC2)c1CNCc1nccs1,-7.203%
3,c1cc(CNCC2Cn3nncc3CO2)ccn1 (stereo unspecified),7.838%
4,Cc1cnn(CC2CN(CC(=O)Nc3nnc(C)s3)CCO2)c1 (stereo unspecified),-4.997%
5,CSc1ccccc1NC(=O)CCN1CCC(C(=O)N(C)C)CC1,8.025%
6,O=C(O)C(F)(F)F.O=C1CCCC2(CCN(C(=O)c3ccccn3)CC2)N1,4.079%
7,COC(=O)C(C)NC(=O)CSCc1nc(O)c2cc(C(C)C)sc2n1 (stereo unspecified),3.354%
8,COC(=O)N1CCc2ccc(NC(=O)c3cn(C)nn3)cc2C1,2.493%
9,NS(=O)(=O)CCN1CCN(c2cc(F)ccc2F)CC1,-4.797%
10,O=C(c1cccc(N2CCCC2=O)c1)N1CCCC(n2cncn2)C1 (stereo unspecified),0.04653%
11,Cc1cc(C)n(CC2CCCCN2CC(=O)Nc2nncs2)n1 (stereo unspecified),-4.796%
12,Cc1cc(C)c2[nH]c(=O)c(CN3CCC(O)(CN(C)C)C3)cc2c1 (stereo unspecified),-2.791%
13,Cc1ccc(C(=O)OC(C)Cn2cccn2)c(=O)[nH]1 (stereo unspecified),-0.638%
14,CC(C)n1cc(CN2CCCN(C(=O)c3ccc[nH]3)CC2)cn1,-9.453%
15,CC(NC(=O)Cn1cccn1)c1ccc2c(c1)OCCCO2 (stereo unspecified),-3.831%
16,O=C1COc2c(cccc2C(=O)N2CCCCC2Cn2cccn2)N1 (stereo unspecified),-1.784%
17,CCOc1ccccc1C(C(=O)O)N(C)Cc1nc(C)c[nH]1 (stereo unspecified),110.9%
18,COCCN1C[C@H]2CN(C(=O)NC(C)C)CCN2C1=O,-4.801%
19,CCOCc1cncc2c1CCN(S(=O)(=O)c1cccc(C)c1)C2,11.95%
20,CS(=O)(=O)N1C[C@@H]2COC[C@@H](CC(=O)N3CCCO3)[C@@H]2C1,-9.708%
21,COc1ccccc1Oc1ncccc1CNC(=O)[C@H](N)CC(C)(C)C,-16.84%
22,COc1cc(C)c(CNC(C)c2nc(C)cs2)cc1OC (stereo unspecified),-0.3291%
23,Cc1c(F)cccc1NC(=O)N(C(C)CS(C)(=O)=O)C1CC1 (stereo unspecified),-14.75%

row,Structure (SMILES),Percent Effect
1,CN(Cc1cc2n(n1)CCCN(C(=O)N1CCCC1)C2)Cc1nccs1,94.61%
2,CC(C)c1nnc2n1CC(CNCc1ccncc1)CC2 (stereo unspecified),-13.6%
3,O=C(NC1CC1)C1CCCN(c2cc(-n3cncn3)ncn2)C1 (stereo unspecified),-0.5146%
4,Cc1nccn1CCC1CCCCN1C(=O)c1ccc2nonc2c1 (stereo unspecified),1.487%
5,CO[C@@H]1CCN(Cc2ccc(C)o2)[C@H]1Cc1ccccc1.O=C(O)C(F)(F)F,10.3%
6,CCOc1ccccc1CCNC(=O)NCC(O)c1ccsc1 (stereo unspecified),-9.165%
7,CO[C@@H]1CO[C@@]2(CCCN(Cc3nc(C)cs3)C2)C1.O=C(O)C(F)(F)F,128.3%
8,CCOCCn1c(=O)n(Cc2ccccc2F)c2cc(C(=O)O)cnc21,-1.705%
9,Cc1cc(NC(=O)CNCc2csc(-c3cnccn3)n2)ccc1Cl,-4.536%
10,CCNC(=O)[C@@H]1C[C@H](n2cc(CC3CCCCC3)nn2)CN1,16.21%
11,CNC(=O)[C@@H](c1ccccc1OC)N1CCC[C@H]1C(=O)N1CCC1.Cl,-2.79%
12,CCO[C@@H]1CO[C@@]2(CCCN(Cc3scnc3C)C2)C1.O=C(O)C(F)(F)F,-0.3895%
13,Cn1cc(CN2CCn3cnc(COCC4CC4)c3C2)cn1.O=C(O)C(F)(F)F,8.69%
14,Cc1noc(C)c1CNC(=O)Nc1ccc(N2CCOC2=O)cc1,99.13%
15,CN(CCCOc1ccccc1)C(=O)c1csc(-c2nnc[nH]2)n1,111.9%
16,COc1cc2c(nn1)CCN(CC(O)COc1ccc(C#N)cc1)C2 (stereo unspecified),-7.756%
17,Cc1cccc(CN2CCC(N(C)Cc3nnc(C4CC4)n3C)C2)c1 (stereo unspecified),125.1%
18,CC(=O)N1CCOC(c2c(C(=O)O)sc3ccccc23)C1 (stereo unspecified),123%
19,COCCOCC(=O)N(C)Cc1ccc(OCc2cccs2)cc1,0.8009%
20,CCCc1nc(CN2CCN(C(C)c3nc(C4CC4)no3)CC2)no1 (stereo unspecified),124.6%
21,CSCC(=O)Nc1nccn1Cc1ccc(Br)cc1,-2.171%
22,CCc1ccc(CN(C)Cc2cnc(S(=O)(=O)CC)n2CCOC)cc1,-8.303%
23,O=C(OCc1cc(=O)n2cc(Br)ccc2n1)c1ccc2c(c1)OCO2,110.5%

row,Structure (SMILES),Percent Effect
1,O=C(c1ccc(Cl)cc1)N1CCn2c(nn(-c3ccc(Cl)cc3)c2=O)C1,107.9%
2,O=C(c1ccccc1F)N(CCCO)S(=O)(=O)c1cccs1,2.629%
3,CCN(CC)C(=O)C1CCN(C(=O)Nc2cccnc2OC)CC1,6.94%
4,CCOc1ncccc1CNC(=O)NC1CCOc2ccccc21 (stereo unspecified),109.6%
5,CN(C)C(=O)CO[C@H]1COCCN(C2CCOCC2)C1,-5.811%
6,CCOCc1ncn2c1CN(C(=O)Nc1ccccc1)CC2,106.5%
7,Cn1cccc1C(O)CNS(=O)(=O)c1ccccc1F (stereo unspecified),-11.88%
8,Cc1nnc(N2CCCC3(CN(Cc4ccc(C)s4)CCO3)C2)o1.O=C(O)C(F)(F)F.O=C(O)C(F)(F)F (stereo unspecified),-0.4451%
9,COc1ccc2ccccc2c1CNCC1CCS(=O)(=O)C1.Cl (stereo unspecified),9.511%
10,COCC1CN(Cc2ccc(C)o2)Cc2cn(C)nc21.O=C(O)C(F)(F)F.O=C(O)C(F)(F)F (stereo unspecified),-19.49%
11,O=C(N[C@H]1CN(C2CCOCC2)C[C@@H]1C1CC1)c1cc(O)no1,17.55%
12,COCC(=O)N1CCN(C(C)=O)C[C@@H]1C(=O)OC,18.89%
13,COc1cc(C(C)=O)ccc1OCCNCc1ccco1.Cl,-30.68%
14,O=C(O)C(F)(F)F.O=S(=O)(C1CC1)N1CCC[C@]2(C[C@@H](Oc3ccccn3)CO2)C1,2.781%
15,COc1ccc2c(C)c(C(=O)NC3CCOCC3)oc2c1,-11.52%
16,CC(C)N(C)Cc1ncn2c1CN(C(=O)C1CCCO1)CCC2 (stereo unspecified),102%
17,NC(=O)CC1CCCN(c2cncc(OCc3ccccc3)n2)C1 (stereo unspecified),95.75%
18,COCCN1CC(C(=O)N(C)Cc2cc(-c3cccnc3)no2)CC1=O (stereo unspecified),-16.5%
19,CC(C)Cn1ccc2c(NC(=O)c3n[nH]c4c3CCC4)cccc21,106.4%
20,CCOC(=O)C1CCCCN1Cc1c[nH]nc1-c1cc2ccccc2o1 (stereo unspecified),10.01%
21,CCN(CC)C(=O)c1ccc(COc2ccccc2C#N)o1,-6.305%
22,Cc1noc(CCCNC(=O)C2CSCN2C(=O)C(C)(C)C)n1 (stereo unspecified),-2.864%
23,Cc1cc(C)n(CCC2CC(=O)Nc3cc(O)c(C)cc32)n1 (stereo unspecified),-2.617%

row,Structure (SMILES),Percent Effect
1,NCCn1nc(C2CCN(Cc3ccc(Cl)c(Cl)c3)C2)c2nccnc21 (stereo unspecified),1.426%
2,COc1c(C)cnc(CN(C)C(=O)c2ccccn2)c1C,13.08%
3,COCCN(C)C[C@@H]1CN(C(=O)c2c(F)ccc(OC)c2F)C[C@@H]1CO,-13.51%
4,O=C(O)c1cncc(Cc2ccccc2F)c1,172.6%
5,CCc1ccc(CN2CCC3(CC2)C(=O)N(C)CCN3CC2CC2)cc1.O=C(O)C(F)(F)F,-26.46%
6,CC(C)(C)OC(=O)NCC1CCN(C(=O)c2ccccc2O)CC1,15.84%
7,Cn1cc(CN2CCCCC2c2ccc(-c3cnn(C)c3)nc2)cn1 (stereo unspecified),49.11%
8,CC(C)S(=O)(=O)C(C)C(=O)NCc1ccccc1COc1ccccc1 (stereo unspecified),92.84%
9,COc1ccccc1C1CNCCN1C(C)=O (stereo unspecified),170.5%
10,COc1ccnc(CN2CC(=O)N(c3ccc(C)cc3)CC2C)c1OC (stereo unspecified),-8.096%
11,CCc1cnc(N2CC[C@@H]3CN(CCC(C)C)S(=O)(=O)[C@@H]3CC2)nc1.O=C(O)C(F)(F)F,-2.106%
12,Cl.O=C(C1CC1)N1CCc2ccccc2C12CCNCC2,85.13%
13,O=C(c1cscn1)N1CCCC(n2cncn2)C1 (stereo unspecified),88.79%
14,N#Cc1ccc(F)c(CN2CCCC2Cn2cccn2)c1 (stereo unspecified),-3.171%
15,CNC(=O)CN1C(=O)CCC12CCCN(Cc1ccccc1F)C2 (stereo unspecified),-35.38%
16,CN(Cc1ccccc1)C1(C(=O)NC(CO)CO)Cc2ccccc2C1,2.959%
17,Cc1n[nH]c(C)c1CCC(=O)NCC1COc2ccccc2C1 (stereo unspecified),-6.3%
18,Cc1noc(C)c1CCNc1nccc(CCC(F)(F)F)n1,1.118%
19,O=C(Cc1ccccc1)N1CC(=O)N(Cc2ccco2)CC(O)C1 (stereo unspecified),119.5%
20,Cc1cc(C)n(C2CCCN(C(=O)CCCNc3ncccn3)C2)n1 (stereo unspecified),16.33%
21,CN(C)C(=O)c1nc2c(s1)CCN(C(=O)c1ccc(Cl)cc1)CC2,-17.04%
22,COc1ccc(-n2nc(C)c(C(C)=O)c2C)cc1CO,-7.291%

# Reference: ChEMBL document CHEMBL3988442, “University of Dundee, Small-Polar-MMV Screening Library” (2021)
